# From PubChem BioAssay (NCI)
# About 83,000 compounds went through this panel and 20% of them were active in at least one assay; those are over-represented in the sample as a whole.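 Negative percent growth values reflect cell death: -40 means 40% of the cells present at the start died, and -100 means all died.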 Values without a mark were called inactive. Activity calls are given as the source filed them. Rule for the calls: active = growth percent below 10; inactive = the rest.
# What was measured:
# Assay in all cases: NCI-60 one-dose screen, 48 h (100 = growth as untreated, 0 = no growth, -100 = all killed)
# Details in all cases: 10 µM
# SN12C renal = test system: SN12C renal
# UO-31 renal = test system: UO-31 renal
# TK-10 renal = test system: TK-10 renal
# ACHN renal = test system: ACHN renal
# CAKI-1 renal = test system: CAKI-1 renal
# A498 renal = test system: A498 renal
# MOLT-4 leukemia = test system: MOLT-4 leukemia
# SR leukemia = test system: SR leukemia
# RPMI-8226 leukemia = test system: RPMI-8226 leukemia
# OVCAR-8 ovarian = test system: OVCAR-8 ovarian
# OVCAR-4 ovarian = test system: OVCAR-4 ovarian
# SK-OV-3 ovarian = test system: SK-OV-3 ovarian
# IGROV1 ovarian = test system: IGROV1 ovarian
# OVCAR-3 ovarian = test system: OVCAR-3 ovarian
# HS 578T breast = test system: HS 578T breast
# NCI/ADR-RES ovarian = test system: NCI/ADR-RES ovarian
# T-47D breast = test system: T-47D breast
# OVCAR-5 ovarian = test system: OVCAR-5 ovarian
# CCRF-CEM leukemia = test system: CCRF-CEM leukemia
Structure (SMILES),growth (SN12C renal),growth (UO-31 renal),growth (TK-10 renal),growth (ACHN renal),growth (CAKI-1 renal),growth (A498 renal),growth (MOLT-4 leukemia),growth (SR leukemia),growth (RPMI-8226 leukemia),growth (OVCAR-8 ovarian),growth (OVCAR-4 ovarian),growth (SK-OV-3 ovarian),growth (IGROV1 ovarian),growth (OVCAR-3 ovarian),growth (HS 578T breast),growth (NCI/ADR-RES ovarian),growth (T-47D breast),growth (OVCAR-5 ovarian),growth (CCRF-CEM leukemia)
N#Cc1cccc(OCc2nc(N)nc(N)c2-c2ccc(Cl)c(Cl)c2)c1,33.3%,33.6%,46.1%,17.7%,10.5%,53.5%,32.7%,18.1%,60.1%,19.3%,88.3%,39%,17.8%,38.5%,49.7%,34.1%,71.5%,–,–
COc1cc2cc3c(nc2cc1OC)CCN3Cc1ccc(NC(=O)Nc2ccc(F)cc2F)cc1,79.9%,68.9%,94.6%,85.2%,62.3%,49.4%,58.9%,62.1%,66%,79.7%,61.2%,84%,89.8%,84.1%,99.7%,73%,52.1%,–,–
CCOC(=O)N1C/C(=C/c2ccc(OC)cc2)C(=O)/C(=C/c2ccc(OC)cc2)C1,50.2%,17.1%,59.5%,39.3%,41.9%,-0.589% (active),27.3%,-16.7% (active),-14.8% (active),19.6%,58%,26.9%,17.2%,0.817% (active),-15.8% (active),21.7%,43.7%,95%,–
c1ccc(CO[C@H]2CO[C@H]3[C@@H]2OC[C@H]3OCc2ccccc2)cc1,102%,72.1%,101%,101%,–,110%,95.2%,94.6%,–,107%,111%,96%,92.3%,111%,109%,106%,93.7%,99.6%,99.2%
Cc1cc(Cc2cc(C)c(O)c(C)c2)cc(C)c1O,65.3%,61.2%,77.5%,72.1%,42.8%,97.5%,22.8%,25.1%,58.2%,61.9%,77.1%,53%,45.2%,28.2%,33.8%,19.4%,52.8%,106%,–
O=S(=O)(NCCNc1nccc(-c2c(-c3ccc(F)cc3)nc3sccn23)n1)c1ccc2ccccc2c1,80.7%,43.4%,83.7%,56.6%,68.5%,79.5%,54%,46.6%,60.2%,69.6%,96.2%,85.2%,49.4%,87.9%,111%,84.4%,61.9%,130%,–
COc1cc(/C=C\c2cc(OC)c(OC)c(OC)c2)cc(NS(=O)(=O)c2ccc(Cl)cc2)c1OC,27.2%,35.9%,55.2%,39%,37.1%,-5.88% (active),–,14.4%,9.59% (active),17.1%,58.4%,28.2%,46.8%,10.3%,1.49% (active),12.8%,55.3%,45%,–
O=C(Nc1cccc(-n2cc(-c3ccncc3)c(-c3ccc(O)c(Cl)c3)n2)c1)Nc1ccc(Cl)c(Cl)c1,17%,-11.3% (active),16.7%,9.03% (active),-21.1% (active),23.2%,-10% (active),-0.568% (active),-30.8% (active),-24.9% (active),13.8%,19%,-0.387% (active),-16.5% (active),-0.243% (active),17.9%,-3.41% (active),31.4%,–
CN(CCc1ccccn1)c1ccccc1,104%,97.9%,104%,102%,–,109%,59.9%,87.5%,–,102%,98.5%,112%,103%,131%,107%,105%,97.4%,94%,-0.411% (active)
O=[N+]([O-])c1ccc(N/N=C/c2cccc3ccccc23)nc1,103%,86.9%,100%,91.8%,–,106%,57.3%,79.4%,–,104%,90.4%,105%,89.8%,122%,108%,107%,75.4%,96.7%,14.9%
CCCCCCCNc1nc(C=O)ncc1-c1ccc(C(F)(F)F)cc1,101%,63.1%,97%,104%,98.4%,86.2%,86.5%,-2.53% (active),84%,102%,110%,96.5%,89.8%,97.6%,107%,90.1%,81.6%,103%,–
CC(C)(C)c1cc(Br)cc(C(C)(C)C)c1O,96.5%,86.6%,113%,106%,89.5%,120%,96%,92.3%,93.9%,103%,112%,101%,115%,108%,120%,107%,99.8%,111%,–
O=C1/C(=C/c2ccc([N+](=O)[O-])s2)Oc2ccccc21,-23.1% (active),-78.1% (active),-21.5% (active),-55.3% (active),-26.8% (active),97.9%,-6.14% (active),7.01% (active),0.673% (active),2.43% (active),-86.7% (active),12.3%,-72.5% (active),-60.8% (active),25.7%,12.3%,2.78% (active),-56.7% (active),–
Cn1c([N+](=O)[O-])cnc1/C=C1\Oc2cc(Cl)ccc2C1=O,-15.1% (active),-35.2% (active),-24.4% (active),6.42% (active),-21.1% (active),57.4%,–,8.29% (active),11.7%,-13.3% (active),55%,-7.2% (active),-22% (active),-33.3% (active),-2.19% (active),-0.2% (active),86.6%,29.1%,-0.667% (active)
Cn1c([N+](=O)[O-])cnc1/C=C1\Oc2ccc(Cl)cc2C1=O,-10.9% (active),-31.9% (active),-23% (active),-2.7% (active),-22.9% (active),12.3%,-1.82% (active),11.6%,0.916% (active),-17.3% (active),-4.09% (active),-10.2% (active),-19.3% (active),-26.8% (active),-24.1% (active),2.61% (active),78.1%,-20.4% (active),–
CN(Cc1ccccc1)Cc1ccc([N+](=O)[O-])cc1I,99.9%,88.4%,106%,101%,93%,81.4%,91.1%,67.2%,91.9%,102%,91%,94.9%,92.5%,98.9%,95.4%,103%,93.9%,93.7%,–
COc1ccc(-c2nc3sc(-c4ccc(OC)cc4)c(-c4ccc(OC)cc4)n3c2/C=C/c2ccc(C(C)C)cc2)cc1,99.2%,83.6%,97.7%,97.9%,82.2%,99.1%,–,97.4%,97.4%,97%,90.8%,97.4%,111%,100%,89.4%,106%,97.2%,94.6%,96%
